Z-score data for 69 compounds are collected here from PubChem BioAssay AID488969 (Vanderbilt High Throughput Screening Facility, 2010).

The structures appear in SMILES notation. Whole data set: some 110,000 compounds, median “z-score” near -0.1, cut for the highest 2% near 2. Shown is part of a subset that was picked to be rich in the highest values. Activity calls are given as the source filed them.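 Rule for the calls: active = z-score in the third read window above 3 or below -3; inactive = the rest.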

The target in this experiment is Metabotropic glutamate receptor 8 (Rattus norvegicus) (UniProt P70579). In words: mGluR8 Gi/Go-coupled signaling modulation – cell-based, rat, thallium flux, HTS, primary screen (AID 488969). The note with it: HEK293 rat mGluR8, GIRK (G protein-gated inwardly rectifying potassium channel) thallium flux, FluoZin2; at 10 µM; stronger effect = higher value; submaximal glutamate (EC20) added with thallium.
Chain of Metabotropic glutamate receptor 8 (Rattus norvegicus) (P70579 whole entry, looked up): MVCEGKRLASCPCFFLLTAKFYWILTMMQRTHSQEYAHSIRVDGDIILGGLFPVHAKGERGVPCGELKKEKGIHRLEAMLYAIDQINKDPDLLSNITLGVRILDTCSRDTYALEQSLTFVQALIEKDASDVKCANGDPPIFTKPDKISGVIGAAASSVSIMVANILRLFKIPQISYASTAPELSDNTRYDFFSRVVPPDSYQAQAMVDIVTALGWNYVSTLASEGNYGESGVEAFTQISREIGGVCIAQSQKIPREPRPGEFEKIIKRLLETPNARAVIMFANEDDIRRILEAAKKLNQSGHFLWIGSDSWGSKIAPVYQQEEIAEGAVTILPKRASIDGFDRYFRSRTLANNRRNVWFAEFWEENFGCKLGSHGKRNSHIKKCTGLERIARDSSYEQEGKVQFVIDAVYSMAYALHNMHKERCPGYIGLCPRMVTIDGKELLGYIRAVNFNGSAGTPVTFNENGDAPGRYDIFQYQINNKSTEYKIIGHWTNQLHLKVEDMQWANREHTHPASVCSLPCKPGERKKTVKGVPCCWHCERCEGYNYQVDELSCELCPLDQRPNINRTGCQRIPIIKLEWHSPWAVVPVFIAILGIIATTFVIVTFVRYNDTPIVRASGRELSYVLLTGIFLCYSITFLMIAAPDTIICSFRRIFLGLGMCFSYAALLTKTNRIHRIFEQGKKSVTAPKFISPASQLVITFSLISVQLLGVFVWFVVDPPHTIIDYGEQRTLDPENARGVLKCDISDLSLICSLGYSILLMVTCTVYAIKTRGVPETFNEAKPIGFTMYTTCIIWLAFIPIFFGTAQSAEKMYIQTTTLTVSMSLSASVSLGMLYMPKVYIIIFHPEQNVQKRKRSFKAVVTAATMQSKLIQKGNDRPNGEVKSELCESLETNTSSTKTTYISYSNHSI
On to `CC(/C=N/n1c(-c2ccc(C)cc2)n[nH]c1=S)=C\c1ccco1`, for which the z-score was 0.323.
As to `CCCCC(c1nnnn1C1CCCC1)N1CCN(C2CCCCC2)CC1` (centres undefined), the z-score was -0.391.
For `O=C(O)C1CCN(C(=O)c2ccc(Cl)cc2)CC1` the value was 0.000989.
Take `CCOC(=O)Cn1c(=N)n(Cc2ccccc2)c2ccccc21`: the z-score is 0.46.
As for `Cc1c(NC(=O)N(C)C)c(=O)n(-c2ccccc2)n1C`, the figure is -0.0915; as for `O=C(/C=C/c1ccc(F)cc1)c1ccccc1Br`, -0.272; as for `CCOC(=O)C1=NN(C(=O)c2ccc(C)cc2)C(O)(c2ccc(Cl)cc2)C1` (centres undefined), 10.4 (active).
For `c1ccc(Cn2c(Sc3nnnn3-c3ccccc3)nnc2-c2ccccc2)cc1` the value was 0.223.
Take `CCn1c(O)c(N=NC(=O)CNc2cccc(C)c2)c2ccccc21`: the z-score was 1.4.
Consider `COc1ccc2c(-c3ccccc3)cc(SCC(=O)N(C)C3CCS(=O)(=O)C3)nc2c1` (centres undefined), for which the z-score was determined as 2.36.
`CCn1c(-c2cc(-c3cccc(OC)c3)nc3ccccc23)n[nH]c1=S`: the z-score was determined as 1.92.
With `COc1cc(CNc2ccc(N3CCCC3)cc2)ccc1OCc1ccccc1`, the z-score was 3.82 (active).
As to `CCOC(=O)CSC1=Nc2ccccc2C2=NC(CC(=O)NCc3ccc(OC)cc3)C(=O)N12` (centres undefined), the z-score is 0.556.
In the case of `CC1Cc2ccccc2N1C(=O)CSc1ccccc1` (centres undefined), the z-score was found to be -0.501.
For the compound `CC1(C)C2CC=C(/C=N/NC(=O)c3ccc(O)cc3)C1C2` (centres undefined), the z-score was -0.0642.
In the case of `COc1ccc2[nH]c(=O)c(CN(C(=O)c3ccccn3)c3ccccc3)cc2c1`, the z-score was -0.101.
For the compound `O=C(CN(Cc1ccccc1)C(=O)CSc1nnc(COc2ccccc2)o1)NC1CCCC1`, the z-score was 0.0593.
Compound `COc1ccc(Nc2ccc(S(=O)(=O)N3CCCCCC3)cc2[N+](=O)[O-])cc1` showed a z-score of 0.571.
For the compound `O=C(NC(=S)Nc1ccccc1N1CCOCC1)c1ccc(-c2cccc(Cl)c2)o1`, the z-score worked out at 0.758.
As for `CCCCNC(=S)NNC(=O)c1ccco1`, the figure is -0.0425; as for `COc1ccc(Cl)cc1NC(=O)C1CC(=O)N(c2ccc(F)cc2)C1` (centres undefined), 0.0135.
For `O=C(c1ccccc1)N1CCN(Cc2ccccc2)CC1` the value was -0.853.
As for `O=C(NC1(C(F)(F)F)NC(=O)N(Cc2cccnc2)C1=O)c1ccncc1` (centres undefined), the figure is 2.13; as for `CC(C)c1ccccc1NC(=S)NN(Cc1ccccc1)c1ccccc1`, -0.164.
`COc1cc(C)nc(N(C)S(=O)(=O)c2ccccc2Cl)n1` returned a z-score of -0.0755.
Consider `Cc1cccc(NC(=O)CN2C(=O)S/C(=C\c3cc(C)n(C)c3C)C2=O)c1`, for which the z-score was 0.326.
Regarding `O=C1CCC([N+](=O)[O-])C(c2ccc(Cl)cc2Cl)N1` (centres undefined), the z-score is -0.219.
For the compound `COc1ccc2cc(S(=O)(=O)NCCCN3CCOCC3)ccc2c1`, the z-score came to -0.0146.
`CCCN1CNC(=S)N(c2ccc(C(=O)OCC)cc2)C1` yielded a z-score of -2.04.
In the case of `O=C(CCc1ccc(S(=O)(=O)N2CCOCC2)cc1)NN=C1CCCCCCC1`, the z-score was -0.592.
Take `CNC(=O)CN1C(=O)c2cccc3cccc1c23`: the z-score was 0.394.
Consider `C/C(=N\O)C(C)/[N+]([O-])=C/c1nc(C)c(C)n1O` (centres undefined), for which the z-score was 1.53.
Turning to `CC12CCC(C(=O)N(c3ccccc3Cl)C1=O)C2(C)C` (centres undefined), the z-score was 0.208.
With `CCc1ccc(/C=C/C(=O)c2ccc(S(=O)(=O)N(C)C)cc2)cc1`, the z-score is -0.379.
`CC1CCCN(C(=O)CCCn2c(=S)[nH]c3ccccc3c2=O)C1` (centres undefined): the z-score was 4.5 (active).
As for `CC(CN1CCOCC1)OC(=O)C(C)(c1ccccc1)c1ccccc1` (centres undefined), the figure is 0.383; as for `Clc1cccc2sc(N3CCOCC3)nc12`, 0.0232.
Regarding `CCCCCNc1nc(NCCCO)c(C#N)c2c1CN(C)CC2`, the z-score is -0.528.
As for `CCCCn1c(CN(Cc2ccccc2)Cc2ccccc2)nc2c1c(=O)n(C)c(=O)n2C`, the z-score was 3.38 (active).
With `COCCNC(=O)CN1C(=O)CSc2ncccc21`, the z-score was 3.57 (active).
The compound `O=C(Nc1ccc(NC(=S)NC(=O)c2cccs2)cc1)c1ccccc1` came in with a z-score of -0.193.
Regarding `O=C1CC(c2ccccc2)Sc2ccccc2N1` (centres undefined), the z-score was -0.216.
In turn, `CCCc1cc(=O)n2[nH]c(C)cc2n1` had a z-score of -0.851.
The compound `CON(c1nc(N(C)C)nc(N(C)C)n1)S(=O)(=O)c1ccccc1Cl` displayed a z-score of -0.678.
As for `O=C(Nc1cccc(-c2nc3ccccc3s2)c1)c1cc(-n2cnnc2)ccc1Cl`, the figure is -0.00826; as for `CN(C)S(=O)(=O)c1cccc(C(=O)NC2CCCc3ccccc32)c1` (centres undefined), -0.104.
For the compound `Nc1nc(CN2CCCCCC2)nc(Nc2ccccc2)n1`, the z-score is 0.00781.
`S=c1[nH]nc(-c2ccncc2)n1Cc1ccco1`: the z-score was -0.198.
For `COc1ccc(CNC(=S)Nc2ccc(OC)cc2)cc1` the value was 0.711.
`COc1ccc(NC(=O)N2CCc3ccccc32)cc1`: the z-score is 0.323.
For `Cc1cc(C(=O)CSc2nnc(-c3ccncc3)n2-c2ccccc2)c(C)n1C` the value was 4.58 (active); for `CCn1c(SCC(=O)Nc2cccc(NC(C)=O)c2)nnc1C(C)C`, -0.322.
For the compound `CC1(C)CC(=O)N(CC(=O)O)c2ccccc2S1(=O)=O`, the z-score was -0.22.
For `COc1ccc(/C=C/C(=O)Nc2ccc(N3CCOCC3)cc2)cc1`, the z-score was -0.219.
Consider `CCCCn1c(SCC(=O)/C(C#N)=C(\C)N)nc2ccccc2c1=O`, for which the z-score is 5.63 (active).
With `Cc1ccc(S(=O)(=O)NNc2nc3ccccc3nc2C(F)(F)F)cc1`, the z-score is -0.286.
Take `COC(=O)c1ccc(NC(=S)NC(=O)c2c(Cl)cnn2C)cc1`: the z-score was 10.1 (active).
For `O=C1C2C(c3ccccc3)C=CC(c3ccccc3)C2C(=O)N1c1ccncc1` (centres undefined) the value was -0.325; for `O=S(=O)(Cc1ccccc1Cl)CC(O)COc1ccccc1Cl` (centres undefined), -0.273.
On to `S=C(NN=C1C2CC3CC(C2)CC1C3)Nc1ccccc1`, for which the z-score was 11.7 (active).
In turn, `S=C(Nc1ccc(OCc2ccccc2)cc1)Nc1cccc(Cl)c1Cl` gave a z-score of 0.844.
Compound `O=C(CSc1nc(C2CCCCC2)nc2ccccc12)NCc1ccc2c(c1)OCO2` gave a z-score of -1.07.
For `CNC(=S)N/N=C/c1ccc(C(C)C)cc1` the value was 3.01 (active); for `CCNC(=O)CSc1nc2cc([N+](=O)[O-])ccc2n1-c1cccc(C(F)(F)F)c1`, -0.0324; for `CCn1cc(/C=N/NS(=O)(=O)c2ccc(C)cc2)c(C)n1`, -0.045.
As to `CCc1ccc(C(=O)CSC2=C(C#N)C(c3ccco3)C(C(C)=O)=C(C)N2)cc1` (centres undefined), the z-score is -0.295.
As for `CCCN(CCC)CCCNC(=O)c1cc2c(=O)n(C)c3ccccc3c2n1C`, the z-score is 4 (active).
For `CCCC(=O)NC1C2CC3CC(C2)CC1C3` (centres undefined) the value was 0.313; for `CC(C)c1ccc(OCC(=O)NC(=S)Nc2ccc3c4c(cccc24)CC3)cc1`, 1.27.
